Data: PubChem BioAssay (Tox21)
Results filed as inconclusive are left out. Unmarked numbers belong to inactive results. Active and inactive are the calls of the source. Calls come from the whole dose curve; as a rule, active = well fitted curve in the direction sought with a large enough effect in the repeat runs; inconclusive = weak or mixed curves; inactive = no such curve, though single readings can be large; an effect the other way counts as inactive or inconclusive.

Assay: qHTS RealTime-Glo MT Cell Viability Assay in HEK293 cells - 0 hour (AID 1224880); note: top concentration of the series differs between compounds; nearly all actives have a fitted effect of over 45% in size
Settings: RealTime-Glo luminescence; series mostly up to 76.8 µM; activity change, negative = cytotoxicity: at the top concentration
Summary of the method: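 600 HEK293 cells per well, dispensed already mixed with RealTime-Glo MT reagents. Compound dosing came 5 h later. The same wells were read for luminescence at 0, 8, 16, 24, 32 and 40 h of exposure at 37 C.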
% is set by controls: 0 for no effect and ±100 for the full control effect.

Compound	activity change, negative = cytotoxicity
CCCCC[C@H](O)/C=C/[C@H]1[C@H](O)CC(=O)[C@@H]1C/C=C\CCCC(=O)O	-4.87% [at 35.3 µM]
CCCC(=O)OC(=O)CCC	16.2%
CC[C@H]1OC(=O)[C@H](C)[C@@H](O[C@H]2C[C@@](C)(OC)[C@@H](O)[C@H](C)O2)[C@H](C)[C@@H](O[C@@H]2O[C@H](C)C[C@H](N(C)C)[C@H]2O)[C@](C)(O)C[C@@H](C)CN(C)[C@H](C)[C@@H](O)[C@]1(C)O	-4.69% [at 35.3 µM]
NC(=O)CCCCC(N)=O	-2.2%
CCCCCCCCCCCCCOC(=O)CCSCCC(=O)OCCCCCCCCCCCCC	-5.28% [at 15.8 µM]

Assay: A CellTox Green Cytotoxicity Assay to monitor cytotoxicity in HEK293 cells - 32 hour (AID 1224881); note: nearly all actives have a fitted effect of over 40% in size; note: potency is the fitted concentration of half-maximal effect
Settings: CellTox Green fluorescence; series mostly up to 76.8 µM; cytotoxicity increase: at the top concentration
Summary of the method: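 Dead-cell fluorescence measured kinetically: asymmetric cyanine dye, HEK293, 600 cells/well, 5 h settle, 23 nL cpd/DMSO, 37 C, reads 0–40 h every 8 h.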

Compound	cytotoxicity increase	Potency
O=C1[C@@H]2[C@H]3CC[C@H](C3)[C@@H]2C(=O)N1CCCCN1CCN(c2ncccn2)CC1	-3.37% [at 35.3 µM]	–
Cc1ccc2c(c1)CCCN2	-6.3%	–
O=C(NC(Cc1cc(=O)[nH]c2ccccc12)C(=O)O)c1ccc(Cl)cc1 (configuration not stated)	-15.9% [at 35.3 µM]	–
CC(C)(C)C1(CCc2ccc(Cl)cc2)CO1 (configuration not stated)	–	21.9 µM (active)
CC(C)(O)CCc1ccccc1	15%	–
Cc1ccc(N(CCO)CCO)cc1	-0.655%	–
CSCC[C@H](NC(=O)[C@H](Cc1c[nH]c2ccccc12)NC(=O)CCNC(=O)OC(C)(C)C)C(=O)N[C@@H](CC(=O)O)C(=O)N[C@@H](Cc1ccccc1)C(N)=O	2.09% [at 35.3 µM]	–
O=CNNC=O	-1.38%	–
O=C(O)CO	-17.5%	–
CCOc1ncc(F)c(=O)[nH]1	2.23% [at 35.3 µM]	–
O=C(O)CNC(=O)c1ccccc1I	-13.2% [at 35.3 µM]	–
Cc1cc(CCC(=O)OCCOCCOCCOC(=O)CCc2cc(C)c(O)c(C(C)(C)C)c2)cc(C(C)(C)C)c1O	-7.95%	–
